Screening results from PubChem.
Sfp PPTase inh – qHTS Assay for Inhibitors of Bacillus subtilis Sfp phosphopantetheinyl transferase (PPTase); 4'-phosphopantetheinyl transferase ffp (Bacillus subtilis), Q9F4F7; Biochemical Sfp PPTase activity, qHTS; Potency, µM, for the others: largest response in the series, negative = inhibition, usual class: inhibitors; hit rate 3.5% among 310,000; AID 1490, 2009;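 further: the enzyme is Sfp with the accession as filed and its product quenches rhodamine fluorescence; 0% = enzyme reaction without inhibitor and -100% = no enzyme wells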
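With Hepes-Na pH 7.6 buffer containing 10 mM MgCl2, Sfp (15 nM) modified BHQ-2-YbbR (12.5 uM) using rhodamine-CoA (5 uM). Two reads 30 minutes apart at 525/598 nm yielded each well's rate.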
ClpP mod – qHTS Assay for Activators of ClpP. Potency, µM (titrated, usually from 57.5 µM), inactives show top-dose activity change, negative = active. hit rate 1.9% among 340,000. purified B. subtilis ClpP, FRET peptide cleavage, 20 min. AID 651965, 2013. ATP-dependent Clp protease proteolytic subunit (Bacillus subtilis (strain 168)), P80244; active means well fitted falling curve with a large enough effect; inconclusive means small, poorly fitted or top-dose-only effect; inactive means no such curve, though single readings can be large or run the other way; further: the source files actives as falling curves though it sought activators and does not explain the sign; nearly all actives have a fitted effect of over 65% in size
Target sequence (P80244 whole entry, looked up): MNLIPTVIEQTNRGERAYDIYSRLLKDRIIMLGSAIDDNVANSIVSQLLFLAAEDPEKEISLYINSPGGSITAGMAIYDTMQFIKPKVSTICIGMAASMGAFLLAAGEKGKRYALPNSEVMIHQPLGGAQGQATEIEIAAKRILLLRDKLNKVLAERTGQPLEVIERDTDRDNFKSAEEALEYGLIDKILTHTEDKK
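ClpP 10 microg/mL final, pH 8 Tris/KCl buffer with BSA, glycerol, Tween-20; compound pinned in; FRET-FV substrate; RT 20 min; Ex320/Em430; ΔFRET vs ADEP 5.8 microM, DMSO, no enzyme.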
PINK1 modulator – A Quantitative High throughput Screen to Identify Chemical Modulators of PINK1 Expression. PINK1 immunofluorescence, high-content cytometry, 24 h. Potency, µM (doses to about 76.6 µM), without a hit: at the highest dose activation (PINK1 increase), usual class: activators. hit rate 0.2% among 410,000. AID 624263, 2012; active means well fitted activation curve with a large enough effect; inconclusive means small, poorly fitted or top-dose-only effect; cell line not stated here; further: % of control where 0% means no effect; nearly all actives have a fitted effect of over 65% in size
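PINK1 protein, normally rapidly degraded, was detected by immunofluorescence after 24 hour compound treatment of a stable cell line. Titration data (5 concentrations) came from laser-scanning cytometry, with CCCP-treated wells as controls.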
VP16 counter – VP16 counterscreen qHTS for inhibitors of ROR gamma transcriptional activity; hit rate 3.5% among 310,000; Potency, µM (series often up to 53.6 µM), for inactives: top-dose activity, negative = inhibition, most hits filed as inhibitors; Drosophila S2 Gal4-VP16 UAS-luciferase, luminescence, 20 h; AID 2546, 2010;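 further: Gal4-VP16 expression switched on by copper sulfate through the metallothionein promoter; on the % scale 0 is the no-effect control and ±100 the full control effect; nearly all actives have a fitted effect of over 50% in size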
Epigenetic derep – Quantitative High-Throughput Screen for Regulators of Epigenetic Control; murine LDR cells, GFP reporter derepression, 30 h; hit rate 0.2% among 280,000; Potency, µM (top dose mostly 53.9 µM), without a hit: at the top dose GFP activation, actives largely listed as activators; further: % of control where 0% means no effect; nearly all actives have a fitted effect of over 60% in size
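Reporter derepression read as number of fluorescent GFP-positive objects, 20-120 um in size, counted by laser-scanning cytometer. Mouse LDR line with an epigenetically silenced CMV-GFP locus; compound incubation 30 h, 37 C.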
RORgamma inh – qHTS for inhibitors of ROR gamma transcriptional activity | Drosophila S2 Gal4-RORgamma UAS-luciferase reporter, 20 h | Nuclear receptor ROR-gamma (Mus musculus), P51450 | Potency, µM (doses to about 53.6 µM), inactives show at the highest dose activity change, negative = inhibition, hits mostly inhibitors | hit rate 5.4% among 310,000 | AID 2551, 2010; further: on the % scale 0 is the no-effect control and ±100 the full control effect; nearly all actives have a fitted effect of over 60% in size
Target sequence (P51450 whole entry, looked up, the tested form may be a part): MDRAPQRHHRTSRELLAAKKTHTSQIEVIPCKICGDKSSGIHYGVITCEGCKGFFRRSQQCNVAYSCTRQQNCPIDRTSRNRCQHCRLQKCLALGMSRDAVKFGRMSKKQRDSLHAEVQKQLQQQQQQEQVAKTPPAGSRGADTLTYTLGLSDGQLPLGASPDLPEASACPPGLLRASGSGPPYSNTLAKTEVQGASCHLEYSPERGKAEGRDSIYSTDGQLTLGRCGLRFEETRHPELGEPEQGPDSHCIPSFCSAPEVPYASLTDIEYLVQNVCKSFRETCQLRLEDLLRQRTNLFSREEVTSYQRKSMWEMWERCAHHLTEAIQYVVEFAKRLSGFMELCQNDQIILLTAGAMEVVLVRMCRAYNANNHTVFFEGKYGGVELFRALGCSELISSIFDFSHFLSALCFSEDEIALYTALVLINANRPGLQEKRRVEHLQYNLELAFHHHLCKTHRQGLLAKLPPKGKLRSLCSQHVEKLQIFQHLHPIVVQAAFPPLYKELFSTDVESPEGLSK
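Luciferase reporter read in Schneider cells carrying Gal4-RORγ (mouse) and UAS-Photinus luciferase; cells given compound 1 h before 700 uM copper sulfate induction, then incubated 20 h at ambient temperature.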
Numbers without * were called inactive; ? = inconclusive; . = no result given; [ ] = remark or other dose. Rows were chosen to be rich in hits. Some 8.1% of all compounds tested hit in one or more screens of this group. Unless noted, the call rests on the fitted dose curve; in most records, active means well fitted curve in the direction sought with a large enough effect; inconclusive means small, poorly fitted or top-dose-only effect, or another doubt; inactive means no such curve, though single readings can be large; an effect the other way counts as inactive or inconclusive. Potency means the concentration at half of the fitted maximal effect.

SMILES	Sfp PPTase inh	ClpP mod	PINK1 modulator	VP16 counter	Epigenetic derep	RORgamma inh
COc1cccc(NC(=O)C(Cc2ccccc2)N2Cc3ccccc3C2=O)c1 (stereo unspecified)	.	3%	17%	.	1%	.
O=C(N/N=C\c1c[nH]c2ccccc12)c1ccc(O)cc1	6%	.	-1%	-17%	.	6.3µM*
Cc1cc(Cl)ccc1NC(=O)CS(=O)(=O)c1cccc2nsnc12	.	-2%	-4%	.	0%	.
O=C(NCCN1CCOCC1)c1ccc(Cc2nc3ccccc3[nH]2)cc1	.	.	.	.	1%	.
Nc1c(S(=O)(=O)c2cccs2)c2nc3ccccc3nc2n1CCc1ccccc1	15%	.	.	?	0%	?
COc1cc(C2C(C(=O)Nc3ccccc3C)=C(C)Nc3nc(SCc4cc(C)ccc4C)nn32)ccc1O (stereo unspecified)	.	-2%	4%	.	0%	.
COCCNC(=S)NCc1ccc2[nH]c3c(c2c1)CCCC3	11%	-5%	3%	-74%	-3%	20µM*
Cc1ccccc1Cn1c2ccccc2c2cnn(CC(=O)NCc3cccc(Cl)c3)c(=O)c21	.	22µM*	15%	.	5%	.
Cc1ccc(NC(=O)Cn2c(CCC(=O)O)ccc2-c2cccs2)cc1	25µM*	-6%	-1%	13%	-1%	0%
O=C(COC(=O)c1ccccc1O)Nc1cc(S(=O)(=O)N2CCCCCC2)ccc1Cl	.	4%	7%	.	.	.
COCCNc1cc(C)nc2cc(-c3ccc(C)cc3)nn12	8%	.	4%	5%	-2%	?
Cc1ccccc1NC(=O)C1CCN(S(=O)(=O)c2ccccc2)CC1	.	0%	1%	.	0%	.
COC(=O)C1CCCCN1C(=O)c1cc(COc2cccc3cnccc23)on1 (stereo unspecified)	10%	.	.	?	.	-29%
COc1ccccc1CNC(=S)NC1CCCC1	9%	-17%	0%	7.1µM*	1%	5.6µM*
CC(C)CNC(=O)CSc1ccc(Cl)cc1	-11%	25µM*	0%	3%	0%	-5%
CCc1sc(C(=O)Nc2nc(C)cs2)cc1C	7%	.	5%	11µM*	.	5µM*
COC(=O)c1ccc(NC(=S)NC(=O)C2CCC2)cc1	-4%	-2%	0%	?	.	11µM*
CCc1ccc(S(=O)(=O)c2c(C(=O)c3ccccc3)cnc3ccc(CC)cc23)cc1	.	-5%	0%	.	1%	.
CN(Cc1ccco1)c1nc(-c2ccoc2)nc2ccccc12	?	.	2%	-6%	.	0%
COc1ccc(Nc2ncnc3c2cnn3-c2ccc(C)cc2)cc1Cl	.	-15%	1%	.	0%	.
C/C(Cn1nc([N+](=O)[O-])cc1C)=N\NC(=O)c1cccc(Br)c1	-9%	-4%	0%	?	-2%	13µM*
CCc1nc2ccccc2c(C(=O)Oc2cccc3cccnc23)c1C	-21%	-2%	4%	4%	-1%	-16%
C[n+]1ccc(/C=C/c2ccc(C=S)cc2)c2ccccc21	.	3%	45µM*	.	.	.
CCOc1ccccc1C1CC(=O)NC(SCC)=C1C#N (stereo unspecified)	-1%	1%	.	-15%	-1%	4%
OCCNc1nc(Nc2ccc(Br)cc2)nc2ccccc12	40µM*	.	-2%	-17%	1%	8%
SMILES	Sfp PPTase inh	ClpP mod	PINK1 modulator	VP16 counter	Epigenetic derep	RORgamma inh
COC(=O)c1ccc(Cl)cc1NC(=O)N(Cc1ccc(C)o1)C1CCN(C(C)=O)CC1	.	-7%	-2%	.	-1%	.
COc1ccc(NC(=O)/C(C#N)=C\c2ccc(N3CCOCC3)o2)cc1	-10%	.	21%	?	16µM*	-39%
COC(=O)c1ccc(NC(=O)CN(c2cccc(C(F)(F)F)c2)S(C)(=O)=O)cc1	.	2%	5%	.	-1%	.
COc1ccc(NC(c2ccc(F)cc2)c2nnc(-c3ccccc3Cl)o2)cc1Cl (stereo unspecified)	.	-1%	0%	.	1%	.
S=C1SCN(Cc2cccnc2)CN1Cc1ccccc1	-20%	.	2%	6.3µM*	7%	3.2µM*
Cc1cc(-c2ccnc(-n3ncc(C(=O)NCC4COCCO4)c3C3CC3)n2)c(C)s1 (stereo unspecified)	.	.	4%	.	.	.
O=C(COC(=O)c1cccnc1Cl)NCCC1=CCCCC1	12%	16µM*	-1%	-6%	0%	8%
CCNC(=O)C1CCN(Cc2cc3ccccc3n2Cc2ccc(C)cc2)CC1	.	1%	0%	.	0%	.
Brc1ccc(-c2noc(COc3ccc4c(c3)CCC4)n2)o1	-12%	-4%	0%	3%	-1%	?
O=C(N/N=C/c1c[nH]c2ccccc12)c1ccc(Cl)cc1	1%	-2%	7%	?	.	10µM*
COc1ccccc1NC(=S)NCc1ccco1	56µM*	1%	1%	14%	1%	11%
COc1cccc(NC(=O)c2ccc(-c3ccccc3[N+](=O)[O-])o2)c1	45µM*	.	0%	26%	13%	?
Cc1ccc2c(CN3CCN(S(=O)(=O)c4ccc(Cl)cc4)CC3)cc(=O)oc2c1C	.	14µM*	-2%	.	.	.
CCOC(=S)SCC(=O)N1CCc2ccccc2C1C1C(=O)CCCC1=O (stereo unspecified)	56µM*	-2%	0%	-15%	-1%	-10%
COc1ccccc1/C=N/NC(=O)CSc1cc(C)nc2ccccc12	-5%	.	5%	-14%	-1%	11µM*
COC(=O)C(Cc1ccc(O)cc1)NC(=O)c1ccc2c(c1)OCCO2 (stereo unspecified)	1%	.	1%	2µM*	.	0.63µM*
S=C(NC1CCCC1)NC1CC1	21%	.	2%	?	3%	13µM*
O=C(Cc1cccs1)NCc1ccco1	24%	-2%	-1%	15%	2%	21%
COc1ccc(N=C2S/C(=C\c3ccc(Cl)c([N+](=O)[O-])c3)C(=O)N2CCN(C)C)cc1	40µM*	1%	-1%	-16%	.	?
Cc1cc(C(=O)c2cccs2)c(N)s1	50µM*	-4%	-4%[38.3 µM]	6%	5%	-17%[10 µM]
COC1=C2C[C@H](C)C[C@H](OC)[C@@H](O)[C@@H](C)C=C(C)[C@H](OC(N)=O)[C@@H](OC)C=CC=C(C)C(=O)NC(=CC1=O)C2=O	.	-23%	0%	.	.	.
O=Nc1ccc(/C=C/c2ccnc3ccccc23)cc1	.	1%	.	.	.	.
COc1ccc(NC(=O)CN2CCN(Cc3ccccc3Cl)S2(=O)=O)cc1Cl	.	1%	1%	.	-1%	.
